# Results from PubChem BioAssay (NCI).
# Compounds without any hit were thinned out: in the full panel of roughly 79,000, 15% have a hit. Unmarked numbers belong to inactive results. Activity calls are given as the source filed them. Cut-off read from the data, not from the text of the source: active = growth inhibition above about 70%; inactive = the rest.
# Experiment: NCI Yeast Anticancer Drug Screen. Data for the mec2-1 strain (AID 157)
# Settings: S. cerevisiae mec2-1 strain, hits give high values
# Protocol: Growth inhibition of yeast strains with defined genetic alterations is measured as a screen for potential anti-cancer activity. Selected strains with alterations in DNA damage repair or cell cycle control were exposed to compounds and growth inhibition was measured relative to vehicle treated controls. The strain used in this assay is mec2-1
# [1] = at 5.0 µM (retest, dose inferred, filed as 0.5)
# [2] = at 50.0 µM (retest, dose inferred, filed as 5.0)
SMILES,growth inhibition [1],growth inhibition [2],growth inhibition (at 50.0 µM)
O=C(CCl)Oc1c(Br)cc(-c2ccccc2)cc1Br,42%,99% (active),56.1%
CCN(CC)CCCC(Nc1c2ccc(Cl)cc2nc2ccc(OC)cc12)c1cccs1 (configuration not stated),91% (active),72% (active),35.2%
CCCCCCCCCCCCOC(=O)C[n+]1cccc(C(=O)Nc2ccc(Cl)cc2)c1,56%,99% (active),99.2% (active)
COC(=O)c1nc(=S)[nH]c(C(=O)OC)c1C(=O)c1ccccn1,-3%,84% (active),75% (active)
C/C(Cl)=N\OC(=O)Nc1ccc(C)cc1,-2%,99% (active),79.5% (active)
CCN(CC)CCOC(=O)CCN1CC2CCC(CC2)C1,13%,7%,-22.1%
O=C1C(c2ccccc2)=[N+]([O-])c2ccccc21,1%,98% (active),98% (active)
N#CSCc1ccc(Cl)c(CSC#N)c1,4%,99% (active),99.3% (active)
O=C(CNC(=O)c1ccccc1)NNc1ccccc1,4%,65%,71.2% (active)
CC(=O)N=C1N(/C=C2\C(=O)Oc3ccccc3C2=O)C(=O)/C(=C/c2ccco2)N1C,3%,74% (active),97.1% (active)
O=S=C(c1ccccc1)N(Cc1ccccc1)Cc1ccccc1,-1%,95% (active),96.2% (active)
CCOC(=O)c1csc(/C=C/c2cc(OC)c(OC)c(OC)c2)n1,-1%,1%,0.9%
CCOC(=O)c1[nH]n(-c2ccccc2)c(=O)c1/C=N/C(=S)Nc1ccccc1OC,-14%,-11%,-31.6%
CCOC(=O)C(=O)Nc1ccc(Cl)cc1Cl,-12%,-5%,-10.3%
